29 compounds from PubChem BioAssay AID2540 (Sanford-Burnham Center for Chemical Genomics, 2010) can be followed below.

In all, about 330,000 compounds went through this assay and about 4,100 (1.2%) were called active. This excerpt belongs to a sample that is enriched for actives. Values without a mark were called inactive. Rule as the data show it: active = inhibition above about 50%; inactive = the rest.

The target of this experiment is Sentrin-specific protease 8 (Homo sapiens) (UniProt Q96LD8). Kind of experiment: SENP8 protease inhibitors, primary screen, biochemical, luminescence (AID 2540). The settings on record: purified SENP8, Z-RLRGG-aminoluciferin cleavage, at 10 µM, hits give high values.
Sequence of Sentrin-specific protease 8 (Homo sapiens) (Q96LD8 whole entry, looked up): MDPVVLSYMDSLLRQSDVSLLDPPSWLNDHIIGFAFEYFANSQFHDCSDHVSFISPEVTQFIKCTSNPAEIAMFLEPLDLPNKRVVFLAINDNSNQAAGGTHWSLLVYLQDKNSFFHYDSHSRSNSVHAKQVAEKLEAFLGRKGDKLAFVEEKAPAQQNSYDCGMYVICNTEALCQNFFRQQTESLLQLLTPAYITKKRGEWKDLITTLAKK
Broadly, the inhibition is the drop in the measured response relative to a control, in per cent. For the compound `N#CC1=C(N)C(C#N)(C#N)[C@H](c2ccsc2)[C@H]2COCC=C12`, the inhibition is -3.51%. Turning to `O=C(O)C(F)(F)C(NCc1ccccc1)c1ccccc1` (centres undefined), the inhibition is -6.64%.

As for `O=C(Nc1cccc(NC(=O)c2cccc(F)c2)c1)c1ccccc1`, the inhibition is -15.3%.

`CN(Cc1nc2ccccc2s1)C(=O)c1ccc(F)cc1`: the inhibition is -4.17%. The value for `Cc1cc(C(=O)N/N=C/c2ccc(N3CCOCC3)cc2)c(C)o1` was 84.5% (active).

For the compound `CC(=O)c1ccc(OCCCC(=O)Nc2ccc(C)c(S(=O)(=O)N3CCOCC3)c2)cc1`, the inhibition was 8.63%.

Regarding `CCc1ccc(NC(=O)CCNS(=O)(=O)c2cccs2)cc1`, the inhibition was -0.839%. Turning to `COc1ccc(N2CCN(C(=O)CNS(=O)(=O)c3ccc(C)c(C)c3)CC2)cc1`, the inhibition was -6.38%. With `COc1ccc(N2C(=O)CCC(C(=O)Nc3ccccn3)C2c2ccc(OC)c(OC)c2)cc1` (centres undefined), the inhibition is -4.67%.

Consider `COc1ccc(CCc2nc(-c3cccs3)no2)cc1`, for which the inhibition is -14.5%. For the compound `CCN(C(=O)COC(=O)CCC(=O)c1cccs1)C1CCCCC1`, the inhibition was -2.61%. On to `CCOc1ccc(N/C=C/C(=O)c2cc(OC)c(OC)c(OC)c2)cc1`, for which the inhibition is -9.53%.

Take `Nc1nonc1-c1noc(-c2ccc(Br)o2)n1`: the inhibition was -7.25%. On to `O=C(COC(=O)c1cccnc1Cl)Nc1ccc(S(=O)(=O)N2CCOCC2)cc1`, for which the inhibition was -1.74%. With `Nc1ncc(-c2cc3ccccc3oc2=O)s1`, the inhibition was 84% (active). As to `Clc1ccccc1SCc1nc2ccccc2[nH]1`, the inhibition was 14.7%. Regarding `COc1cc(NC(=S)NCCSc2ccc(C)cc2)cc(OC)c1`, the inhibition is -1.13%.

Take `C/C(=N/OC(=O)c1cccc(C(F)(F)F)c1)c1cnccn1`: the inhibition is -12.8%. As for `CC(=O)c1cc2c(cc1NC(=O)CN1CCCCCC1)OCO2`, the inhibition is 6.92%. For `Cc1nc2nc(CSc3nc4ccccc4s3)cc(=O)n2[nH]1` the value was -14.3%.

`N#Cc1ccccc1NC(=O)c1ccc2c(c1)OCO2`: the inhibition is 0.633%. As for `CC(C)N(C(=O)Cn1cc(SCC(=O)N2CCCC2)c2ccccc21)C(C)C`, the inhibition was 55.6% (active). Turning to `CSc1ccc(/C=N/NC(=O)c2cccc(Cl)c2)cc1`, the inhibition was 89.4% (active). Take `O=C1C2CCCN2C(=O)N1CCCCN1CCN(c2cccc(C(F)(F)F)c2)CC1` (centres undefined): the inhibition was 11.4%. For `C=CCOc1ccc(/C=C2\SC(=S)N(CCC(=O)O)C2=O)cc1`, the inhibition is 97.6% (active). For `Cc1ccccc1SCC(=O)OCC(=O)N1CC(=O)Nc2ccccc21`, the inhibition is 4.24%. For `CCN1C(=O)C(C(=O)NC(C)c2ccccc2)C2CC1(C)Oc1ccccc12` (centres undefined) the value was 7.17%; for `COc1cccc(/C=C/c2ccc3ccccc3n2)c1OC(C)=O`, 17.7%; for `COc1cc(/C=N/Nc2nc3ccccc3s2)ccc1O`, 76% (active).
